PI4K2A block = PI4K2A (human) kinase inhibition; activity change, negative = inhibition, % at 76.9 µM; purified PI4K2A, ADP-Glo luminescence, 1 h; hits give low values; hit rate 0.13% among 420,000; AID 1346378; Q9BTU6; in the data active = activity change below about -50%; inconclusive = mostly about -30% to -49%;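 also: -100% = wells without enzyme as full effect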
Target sequence (Q9BTU6 whole entry, looked up): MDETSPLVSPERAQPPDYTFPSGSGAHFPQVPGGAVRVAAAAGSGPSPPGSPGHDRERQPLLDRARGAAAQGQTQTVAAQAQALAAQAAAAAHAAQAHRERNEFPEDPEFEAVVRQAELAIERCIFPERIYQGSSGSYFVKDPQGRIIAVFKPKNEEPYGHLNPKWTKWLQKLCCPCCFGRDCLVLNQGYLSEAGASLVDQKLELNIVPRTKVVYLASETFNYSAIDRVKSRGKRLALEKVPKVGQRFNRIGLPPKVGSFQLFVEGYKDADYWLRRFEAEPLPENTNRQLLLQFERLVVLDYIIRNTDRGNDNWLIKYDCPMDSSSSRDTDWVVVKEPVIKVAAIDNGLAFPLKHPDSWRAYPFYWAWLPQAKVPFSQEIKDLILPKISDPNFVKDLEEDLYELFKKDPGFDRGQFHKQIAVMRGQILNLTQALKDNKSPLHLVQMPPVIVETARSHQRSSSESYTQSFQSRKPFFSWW
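ADP-Glo luminescence measured ADP generated by PI4K2A enzyme (4 ug/mL before mixing) with 1.2 mM PI substrate (pre-mix) and 300 microM ATP (pre-mix). Tris pH7.5 buffer with MgCl2, Triton X-100; 1 h reaction at ambient temperature.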
Giardia killer = Giardia lamblia killing | Giardia lamblia trophozoite viability | hit rate 0.15% among 340,000 | AID 540267 | activity change, % at 7.66 µM, hits read low; in the data active = activity change below about -80%; inconclusive = between about -30% and that limit;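 also: parasites exposed to compound for two days anaerobically before the ATP read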
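Luminescent ATP signal served as the viability read-out, measured 15-30 min after adding ATP detection reagent to trophozoites that had been incubated with compounds for 48 hrs at 37 deg C anaerobically at 100 cells/well.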
KB-V1 MDR tox = KB-V1 MDR subline cytotoxicity. KB-V1 MDR cells viability, CellTiter-Glo, 72 h. Potency, µM (highest dose often 46.1 µM), hits mostly cytotoxic. hit rate 3.4% among 400,000; also: potency is read from the fitted curve at half-maximal effect; nearly all actives have a fitted effect of over 60% in size
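Cells of the MDR subline KB-V1 are plated, dosed with compound at multiple concentrations, and incubated 72 h at 37 degrees C; CellTiter-Glo is then added and luminescence read after 10 min.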
A549 viability = counter-screen for Nrf2 inhibitors: cytotoxicity in A549 cells. hit rate 0.16% among 390,000. AID 504648. A549 ARE-Fluc cells, CellTiter-Fluor viability, 18-24 h. Potency, µM (doses to about 46 µM), without a hit: at the highest dose activity change, negative = cytotoxicity, hits mostly inhibitors; also: potency is read from the fitted curve at half-maximal effect
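A549 ARE_Fluc cells in 5% FBS OPTI-MEM were exposed to compounds in concentration-response for 18-24 h at 37 deg C. Viability was read by CellTiter-Fluor fluorescence (Ex 405/Em 525) after 30 min, before the luciferase read.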
Nrf2 block = inhibitors of Nrf2 signaling. A549 ARE-Fluc reporter, luciferase luminescence, 18-24 h. Potency, µM (series often up to 46 µM), without a hit: at the highest dose activity change, negative = inhibition, actives largely listed as inhibitors. hit rate 2.1% among 360,000; also: potency is read from the fitted curve at half-maximal effect; nearly all actives have a fitted effect of over 60% in size
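Reporter: ARE-Fluc in A549. Exposure: 18-24 h, 37 °C, 5% CO2, 5% FBS OPTI-MEM. Readouts: fluorescent cytotoxicity (CellTiter-Fluor), then luminescent Nrf2 signal after BugLite.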
KB-3-1 tox = KB-3-1 parental cell cytotoxicity; hit rate 1.4% among 400,000; KB-3-1 viability, CellTiter-Glo ATP luminescence, 72 h; Potency, µM (titrated, usually from 46.1 µM), most hits filed as cytotoxic; also: potency is read from the fitted curve at half-maximal effect; nearly all actives have a fitted effect of over 60% in size
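72 h, 37 °C compound treatment of KB-3-1 parental cells; CellTiter-Glo added, 10 min, luminescence read. Data corrected against DMSO-only plates and normalized before curve fitting.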
* hit, by the source's call; i = inactive; u = inconclusive; x = no result shown. An excerpt weighted towards active compounds, which were near 5.7% of everything screened. Unless noted, calls follow the shape of the dose curve; as a rule, active = well fitted curve in the direction sought with a large enough effect; inconclusive = small, poorly fitted or top-dose-only effect, or another doubt; inactive = no such curve, though single readings can be large; an effect the other way counts as inactive or inconclusive. Unless noted, % is scaled to controls: 0 for no effect and ±100 for the full control effect.

SMILES	PI4K2A block	Giardia killer	KB-V1 MDR tox	A549 viability	Nrf2 block	KB-3-1 tox
CC(=O)Nc1ccc(S(=O)(=O)N2CCCC2)cc1	-4	-1	i	-1%	3%	i
Cn1cc(C2NC(=O)c3ccccc3N2)c2ccccc21 (stereo not drawn)	-1	-9	1.5µM*	-14%	u	1.2µM*
OCCN1CCN(Cc2cc(Cl)c3cccnc3c2O)CC1	-2	-3	5.8µM*	-19%	u	u
O=C(Nc1nc(-c2ccccn2)cs1)c1cccc(S(=O)(=O)N2CCOCC2)c1	-6	0	i	u	3.3µM*	u
Cc1sc2ncnc(NCC(C)(C)N3CCOCC3)c2c1C	1	9	4.1µM*	-5%	x	u
CCc1cc2c(=O)c(-c3nc(C)cs3)coc2cc1OC(C)C(=O)NCCO (stereo not drawn)	-1	-8	u	-1%	13µM*	i
O=S(=O)(c1ccc(Cl)cc1)N1CCCC1c1nc(-c2ccc(Cl)cc2)no1 (stereo not drawn)	-7	-17	i	-3%	-24%	i
CCOC(=O)N/N=C/c1cn(CCCOc2ccc(C)cc2)c2ccccc12	1	-7	21µM*	8%	10%	u
CC(C)Sc1nc2c(c(=O)[nH]c(=O)n2C)n1Cc1ccc(Cl)cc1	8	8	i	0%	u	i
CCCC(=O)Nc1cccc(NC(=O)CN2CCN(c3ccccc3OC)CC2)c1	7	15	2.6µM*	-9%	u	i
C=CCNC1=C(Cl)C(=O)c2ccccc2C1=O	-6	-4	u	u	16µM*	u
C/C=C/C(=O)[C@@H](C)[C@@H](/C=C/C[Si](C)(C)C)C(C)C	x	-26	x	0%	10%	x
O=C(NC1CC1)c1ccc2nc(-c3ccco3)c(-c3ccco3)nc2c1	x	-18	i	-10%	-24%	i
O=C(NC1CCCCC1)N1CCCC(c2nc(-c3ccc(S(=O)(=O)N4CCCC4)cc3)no2)C1 (stereo not drawn)	6	37	3.7µM*	-2%	-24%	u
C=CCN1C(=O)S/C(=C/c2ccc(Sc3nc4ccccc4[nH]3)o2)C1=O	4	-26	3.7µM*	-3%	u	u
CCOC(=O)[C@]12CCCCC/C=C\1N(Cc1ccc(OC)cc1)C(=O)[C@H]2CC(=O)NCCCCc1ccccc1	3	x	x	x	x	x
C=CCOC(=O)N[C@@H](c1coc2ccccc2c1=O)[C@@H](C)/C=C/CC(=O)OC	-2	x	x	x	x	x
COc1cc(NC(=O)CCC(=O)N2CCN(S(=O)(=O)c3ccc(C)cc3)CC2)cc(OC)c1	1	31	18µM*	12%	4%	i
O=C(CSc1nc2ccccc2nc1N1CCOCC1)N1CCN(c2cccc(C(F)(F)F)c2)CC1	-8	x	x	x	x	x
COc1ccc(-c2ccc([C@H]3[C@@H]4C=CCC[C@@]4(C)C(=O)N3Cc3ccccc3)c(F)c2)cc1	2	-3	7.3µM*	12%	-29%	u
COc1ccc(Nc2cc(C)c3cc(NC(=O)COc4cccc(C)c4)ccc3n2)cc1	4	x	i	-18%	u	u
COc1ccccc1-c1nnc(SCC(=O)Nc2ccc(Cl)cc2Cl)o1	-2	3	i	-1%	6%	i
COc1ccc(-c2cc(C(=O)NN=Cc3ccccc3F)[nH]n2)cc1	2	x	x	x	x	x
Cc1cc(=O)oc2c1ccc1oc(/C(=N/O)c3ccccc3)c(C)c12	7	-3	21µM*	-2%	u	u
O=C(NCc1cccc(C(F)(F)F)c1)c1cccc(S(=O)(=O)NCc2ccccc2)c1	-5	-13	18µM*	-9%	u	i
SMILES	PI4K2A block	Giardia killer	KB-V1 MDR tox	A549 viability	Nrf2 block	KB-3-1 tox
COc1cc(CNC2CCCCCCC2)cc(Br)c1OCC#N	1	2	23µM*	-1%	-1%	i
CCCOc1ccc(-c2nc(C#N)c(N3CCC(C(N)=O)CC3)o2)cc1	2	-9	23µM*	3%	-13%	i
CN(C)c1ccc(C(=O)NC2CCCCN(Cc3cccc(Cl)c3)C2=O)cc1 (stereo not drawn)	-5	x	x	x	x	x
O=C(Nc1nc2ccc(C(=O)N3CCCCC3)cc2s1)C1CCCCC1	2	22	3.7µM*	-15%	9%	5.8µM*
CC1CCCCC1N1CN=C(Nc2nc3ccccc3s2)NC1 (stereo not drawn)	3	6	18µM*	-7%	u	i
Cc1cc(C(=O)CSc2nc3ccc(Cl)cc3[nH]2)c(C)n1Cc1ccco1	-13	-3	21µM*	3%	u	i
Cc1c(NC(=O)C2CCCN(S(=O)(=O)c3cccc4ccccc34)C2)c(=O)n(-c2ccccc2)n1C (stereo not drawn)	-3	x	x	x	x	x
CCS(=O)(=O)N1CCC(c2nc(-c3ccc(C)cc3)no2)CC1	4	5	u	-9%	x	u
COc1cccc(Oc2ccc(C(F)(F)F)cc2NC(=O)c2cccc(F)c2)c1	-1	-13	21µM*	8%	-29%	u
O=S(=O)(c1cccc(C(F)(F)F)c1)n1c(/C=C/c2ccccc2)nc2ccccc21	-61*	x	x	18%	x	x
CCCCSC1=N/C(=C/c2ccsc2)C(=O)N1c1ccccc1	-1	17	16µM*	-2%	3%	i
O=C(N/N=C/c1c[nH]c2ccccc12)c1ccn(Cc2ccc(Cl)cc2Cl)n1	4	-10	i	u	x	i
CCCCCc1cccc2[nH]cc(-c3ccccc3)c12	-5	x	x	x	x	x
COc1ccc(-n2c(SCC(=O)Nc3cc(C)c(NC(=O)c4ccccc4)cc3OC)nnc2-c2ccccc2F)cc1	1	x	x	x	x	x
O=C(Nc1ccc(S(=O)(=O)N2CCCC2)cc1)c1cnccn1	-3	10	i	-20%	-15%	i
COc1ccccc1Nc1c2c(nc3ccc(NC(=O)c4cccc(F)c4)cc13)CCCC2	-1	x	i	u	u	21µM*
COc1ccc(CCNC(=O)c2cc(S(=O)(=O)N3CCOCC3)ccc2N2CCCC2)cc1OC	-1	8	i	-5%	1%	i
O=C1/C(=C/c2cccs2)SC(=S)N1c1cccc(O)c1	-2	0	i	-2%	13%	i
CC(CC(=O)Nc1ccc2c(c1)OCCO2)c1ccccc1 (stereo not drawn)	-2	0	i	-3%	u	i
O=C(Nc1nc(-c2ccccc2)cs1)c1ccc(=O)[nH]c1	-2	0	18µM*	0%	-17%	u
CCOC(=O)Cc1nc(N2CCN(C(=O)C3CCCO3)CC2)c2c(C)c(C(=O)OCC)sc2n1 (stereo not drawn)	-3	x	x	x	x	x
COc1ccccc1CNC(=O)c1cc2c(=O)n(Cc3cccs3)ccc2nc1C	-15	x	x	12%	12%	x
COc1ccc(NC(=O)c2cc3c(=O)n(Cc4ccco4)ccc3nc2C)cc1	-23	x	x	7%	-18%	x

Bioassay records as filed in PubChem BioAssay.
